Drawing on PubChem BioAssay (EPA / NIEHS), this text covers outcome and AC50 for four molecules.

SMILES strings stand for the structures. The source made the active and inactive calls. Rule for the calls: active = hit-call score of the fitted dose curve at least 0.9, where 1 is the maximum; inactive = score below 0.9.

The nature of test [1]: ATG_M_32_CIS: Attagene CIS-FACTORIAL HepG2 Assay for M32 Transcription Factor (Internal Marker) (AID 2282949).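 Note: background control marker of the multiplexed CIS panel rather than a real target.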 To be noted: HepG2 Attagene cis-factorial M32 reporter, mRNA; actives raise or lower the signal. The method in brief: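 Using DMSO as baseline, bidirectional curve fits were applied to reporter mRNA signals. These came from transiently transfected HepG2 cells exposed for 24 h, with RNA analysed by RT-PCR, FAM primer extension, HpaI digestion and CE.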

The target of test [2] is Hypoxia-inducible factor 1-alpha (Homo sapiens) (UniProt Q16665). Description: ATG_HIF1a_CIS: Attagene CIS-FACTORIAL HepG2 Assay for human Hypoxia Inducible Factor 1 (HIF1A) (AID 2282951). The settings on record: HepG2 Attagene cis-factorial HIF1a reporter transcription; actives raise or lower the signal. The essentials:
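Measures endogenous transcription-factor activity through cis-regulated reporter mRNA in HepG2. Cells dosed 24 h; transcripts quantified by RT-PCR with 6-FAM-labelled products separated by capillary electrophoresis; DMSO serves as negative control.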

Test [3] has as its target Hepatocyte nuclear factor 6 (Homo sapiens) (UniProt Q9UBC0). Description: ATG_HNF6_CIS: Attagene CIS-FACTORIAL HepG2 Assay for human Hepatocyte Nuclear Factor 6 (HNF6) (AID 2282952). The settings on record: HepG2 Attagene cis-factorial HNF6 reporter transcription; actives raise or lower the signal. The method in brief: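 Endogenous transcription factor activity in human HepG2 liver cells was captured through cis-regulated reporter constructs. After 24 h treatment, reporter mRNA was measured by RT-PCR with capillary electrophoresis, and activity was fitted in both directions relative to DMSO.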

Test [4] is described as follows: ATG_MRE_CIS: Attagene CIS-FACTORIAL HepG2 Assay for human Metal Responsive Element (MRE) (AID 2282954). The settings on record: HepG2 MRE cis-reporter transcription, Attagene multiplex; actives raise or lower the signal. The method in brief: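 RT-PCR/capillary electrophoresis readout of reporter mRNA, 24 h post-dosing, in HepG2 cells transfected with multiplexed cis-regulated reporter constructs. Gain or loss of signal fitted bidirectionally against DMSO baseline.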

Test [5] is described as follows: ATG_PBREM_CIS: Attagene CIS-FACTORIAL HepG2 Assay for human Phenobarbital-responsive Enhancer Module (PBREM) (AID 2282955). To be noted: HepG2 PBREM cis-reporter, Attagene multiplexed transcription; actives raise or lower the signal. The essentials:
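Fluorescence of labelled reporter cDNA fragments, resolved by capillary electrophoresis, gives mRNA induction in transfected HepG2 cells treated for 24 h; DMSO serves as negative control and baseline.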

The target in test [6] is Paired box protein Pax-6 (Homo sapiens) (UniProt P26367). Kind of test: ATG_Pax6_CIS: Attagene CIS-FACTORIAL HepG2 Assay for human Paired Box 6 (PAX6) (AID 2282956). The settings on record: HepG2 CIS-FACTORIAL PAX6 reporter transcription, RNA readout; actives raise or lower the signal. The method in brief: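 Read-out is reporter transcript level, measured by RT-PCR with fluorescent primer extension and capillary electrophoresis after 24 h dosing of transfected HepG2 cells. Activity in either direction fitted relative to DMSO control.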

Test [7] is described as follows: ATG_PXRE_CIS: Attagene CIS-FACTORIAL HepG2 Assay for human Pregnane X Receptor Element (PXRE) (AID 2282957). To be noted: HepG2 Attagene CIS-FACTORIAL PXRE reporter, mRNA; actives raise or lower the signal. The essentials:
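Endogenous transcription factor activity in HepG2 was gauged through induction of reporter mRNA driven by a cis-regulating promoter element, sampled 24 h post-treatment. Activity was fitted in both directions against DMSO negative control.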

Test [8] in a line: ATG_RORE_CIS: Attagene CIS-FACTORIAL HepG2 Assay for human RAR-related Orphan Receptor Element (RORE) (AID 2282959). The settings on record: HepG2 Attagene cis-factorial RORE reporter, mRNA; actives raise or lower the signal. The method in brief: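 Cells were HepG2 carrying transfected cis-regulated reporter constructs, dosed for 24 hours. Total RNA was reverse-transcribed and reporter cDNA amplified, fluorescently labeled and sized by capillary electrophoresis. Activity was fitted bidirectionally relative to DMSO.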

Test [9] addresses Transcription factor Sp1 (Homo sapiens) (UniProt P08047). Kind of test: ATG_Sp1_CIS: Attagene CIS-FACTORIAL HepG2 Assay for human Specificity Protein 1 (Sp1) (AID 2282961). The settings on record: HepG2 Sp1 cis-reporter transcription, actives raise or lower the signal. The essentials: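 Endogenous Sp1 activity was gauged in human liver HepG2 cells bearing transfected reporter units under a cis-regulating promoter. After 24 h dosing, reporter mRNA was quantified by RT-PCR with capillary electrophoresis, and activity fitted bidirectionally versus DMSO.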

The target of test [10] is Signal transducer and activator of transcription 3 (Homo sapiens) (UniProt P40763). Description: ATG_STAT3_CIS: Attagene CIS-FACTORIAL HepG2 Assay for human Signal Transducer and Activator of Transcription 3 (STAT3) (AID 2282963). To be noted: HepG2, Attagene cis-factorial STAT3 reporter transcription; actives raise or lower the signal. The method in brief: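 Readout: fluorescent reporter mRNA fragments resolved by capillary electrophoresis. Setup: HepG2 transfected with MRTUs reporting endogenous transcription-factor activity, dosed 24 h. Gain or loss of signal fitted bidirectionally against DMSO control.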

Test [11] can be described thus: ATG_TA_CIS: Attagene CIS-FACTORIAL HepG2 Assay for human TA Basal Promoter (AID 2282964). To be noted: HepG2 Attagene CIS-factorial TA basal promoter reporter; actives raise or lower the signal. The method in brief: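 Background-control readout: TA basal promoter reporter mRNA, fitted in both directions relative to DMSO. Measured by RT-PCR and capillary electrophoresis 24 hours after treating HepG2 human liver cells transiently carrying multiplexed cis-regulated reporter constructs.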

Test [12] can be described thus: ATG_TCF_b_cat_CIS: Attagene CIS-FACTORIAL HepG2 Assay for human T-Cell-Factor with beta-catenin (TCF/b-cat) (AID 2282965). To be noted: HepG2 TCF/beta-catenin cis-reporter transcription, actives raise or lower the signal. The essentials:
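Cells of the HepG2 line carry transiently transfected reporter units whose promoters respond to endogenous factors. Twenty-four hours post-dosing, reporter mRNA induction is measured by fluorescent RT-PCR and capillary electrophoresis, with DMSO as baseline.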

Test [13] in a line: ATG_TAL_CIS: Attagene CIS-FACTORIAL HepG2 Assay for human TAL Basal Promoter (AID 2282966).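 Note: background control endpoint measuring basal TAL promoter reporter mRNA not a specific factor.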 To be noted: HepG2 Attagene cis-factorial TAL promoter reporter; actives raise or lower the signal. The essentials: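 Endogenous transcription-factor activity is sensed in HepG2 cells through transfected cis-promoter reporter constructs. After 24 h dosing, reporter transcripts are quantified by RT-PCR and capillary electrophoresis. Gain or loss of signal is fitted relative to DMSO.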

A short description of test [14]: ATG_TGFb_CIS: Attagene CIS-FACTORIAL HepG2 Assay for human Transforming Growth Factor (TGF) (AID 2282967). The settings on record: HepG2 Attagene CIS TGFb reporter, mRNA transcription; actives raise or lower the signal. The essentials: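 Endogenous TGFB1-linked transcription factor activity read as reporter mRNA via RT-PCR and capillary electrophoresis, 24 h after dosing transiently transfected HepG2 cells. Gain or loss of signal fitted relative to DMSO.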

Test [15] can be described thus: ATG_VDRE_CIS: Attagene CIS-FACTORIAL HepG2 Assay for human Vitamin D Receptor Element (VDRE) (AID 2282968). The settings on record: HepG2 VDRE cis-reporter transcription, actives raise or lower the signal. The essentials: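 Transient MRTU transfection of HepG2, 24 h compound exposure. Readout: reporter transcripts via RT-PCR and capillary electrophoresis, fluorescence. Bidirectional fit vs DMSO.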

The target in test [16] is Heat shock factor protein 1 (Homo sapiens) (UniProt Q00613). Kind of test: ATG_HSE_CIS: Attagene CIS-FACTORIAL HepG2 Assay for human Heat Shock Transcription Factor 1 (HSE) (AID 2282953). The settings on record: HepG2 HSE cis-reporter, Attagene RNA transcription; actives raise or lower the signal. The method in brief:
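Endogenous transcription factor activity in transiently transfected HepG2, read as reporter mRNA by RT-PCR with fluorescent capillary electrophoresis after 24 h. Gain or loss of signal fitted versus DMSO baseline.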

Test [17] is described as follows: ATG_Sox_CIS: Attagene CIS-FACTORIAL HepG2 Assay for human SRY-box transcription factor (SOX) (AID 2282960). The settings on record: HepG2 Attagene cis-factorial SOX reporter, mRNA; actives raise or lower the signal. The method in brief:
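Transient MRTU transfection of HepG2; 24 h compound incubation; TriZol RNA, oligo(dT) RT, PCR, 6-FAM primer extension, HpaI cut, CE. Bidirectional fit, DMSO = baseline.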

Test [18] in a line: ATG_SREBP_CIS: Attagene CIS-FACTORIAL HepG2 Assay for human Sterol Regulatory Element Binding (SREBP) (AID 2282962). The settings on record: HepG2 Attagene cis-factorial SREBP reporter, mRNA; actives raise or lower the signal. The method in brief:
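Endogenous SREBP activity read as cis-element-driven reporter transcript in transiently transfected HepG2, 24 h post-dosing; quantified via RT-PCR plus capillary electrophoresis of fluorescent fragments. Gain or loss of signal fitted relative to DMSO baseline.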

Test [19] can be described thus: ATG_PPRE_CIS: Attagene CIS-FACTORIAL HepG2 Assay for human Peroxisome Proliferator-activated Response Element (PPRE) (AID 2282958). To be noted: HepG2 PPRE cis-element reporter, Attagene transcription factor profiling; actives raise or lower the signal. The essentials:
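Cells are first transfected transiently with the multiplexed reporter library, then dosed for 24 h. Total RNA is reverse-transcribed, amplified, fluorescently end-labeled and HpaI-cut before capillary electrophoresis; activity is fitted bidirectionally against DMSO controls.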

Transcription factor Sp1 (Homo sapiens), sequence (P08047 whole entry, looked up): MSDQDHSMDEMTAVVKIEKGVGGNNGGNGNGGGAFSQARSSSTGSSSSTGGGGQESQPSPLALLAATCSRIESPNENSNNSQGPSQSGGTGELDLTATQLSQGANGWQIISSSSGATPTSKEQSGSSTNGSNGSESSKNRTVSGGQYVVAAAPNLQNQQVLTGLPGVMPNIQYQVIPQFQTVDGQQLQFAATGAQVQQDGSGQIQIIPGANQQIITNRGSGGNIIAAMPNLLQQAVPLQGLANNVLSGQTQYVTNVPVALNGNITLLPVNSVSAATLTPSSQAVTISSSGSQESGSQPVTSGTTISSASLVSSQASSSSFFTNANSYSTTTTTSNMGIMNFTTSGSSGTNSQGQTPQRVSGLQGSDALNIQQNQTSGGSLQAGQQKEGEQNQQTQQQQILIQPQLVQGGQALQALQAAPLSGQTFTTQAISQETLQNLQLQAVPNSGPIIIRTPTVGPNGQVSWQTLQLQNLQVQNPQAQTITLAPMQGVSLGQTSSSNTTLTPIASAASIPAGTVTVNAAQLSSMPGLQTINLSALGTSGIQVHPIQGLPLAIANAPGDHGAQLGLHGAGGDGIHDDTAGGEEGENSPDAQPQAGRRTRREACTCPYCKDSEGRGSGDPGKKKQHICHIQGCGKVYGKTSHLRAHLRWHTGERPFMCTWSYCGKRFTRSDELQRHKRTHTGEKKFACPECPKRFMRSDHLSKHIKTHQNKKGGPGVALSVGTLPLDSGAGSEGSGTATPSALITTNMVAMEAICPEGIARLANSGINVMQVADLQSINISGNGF
Signal transducer and activator of transcription 3 (Homo sapiens), sequence (P40763 whole entry, looked up, the tested form may be a part): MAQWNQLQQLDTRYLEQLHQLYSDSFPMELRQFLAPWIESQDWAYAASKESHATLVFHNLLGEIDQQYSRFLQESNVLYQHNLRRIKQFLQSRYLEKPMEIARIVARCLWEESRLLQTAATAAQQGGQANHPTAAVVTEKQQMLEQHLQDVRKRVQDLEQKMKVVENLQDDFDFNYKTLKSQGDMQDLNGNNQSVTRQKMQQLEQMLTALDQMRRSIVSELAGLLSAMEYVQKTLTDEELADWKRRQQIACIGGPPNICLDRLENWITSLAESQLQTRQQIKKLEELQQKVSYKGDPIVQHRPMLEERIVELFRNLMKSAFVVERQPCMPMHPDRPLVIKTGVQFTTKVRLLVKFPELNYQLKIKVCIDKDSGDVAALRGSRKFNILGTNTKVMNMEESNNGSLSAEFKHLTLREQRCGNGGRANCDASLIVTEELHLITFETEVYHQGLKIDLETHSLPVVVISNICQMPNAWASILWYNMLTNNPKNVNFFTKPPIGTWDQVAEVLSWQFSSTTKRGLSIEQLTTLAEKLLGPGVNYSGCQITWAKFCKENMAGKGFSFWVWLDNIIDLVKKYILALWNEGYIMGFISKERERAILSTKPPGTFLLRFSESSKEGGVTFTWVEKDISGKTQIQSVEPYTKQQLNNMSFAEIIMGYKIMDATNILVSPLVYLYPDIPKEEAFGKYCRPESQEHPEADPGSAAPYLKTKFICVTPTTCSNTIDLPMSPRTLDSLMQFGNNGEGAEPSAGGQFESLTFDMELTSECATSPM
Heat shock factor protein 1 (Homo sapiens), sequence (Q00613 whole entry, looked up): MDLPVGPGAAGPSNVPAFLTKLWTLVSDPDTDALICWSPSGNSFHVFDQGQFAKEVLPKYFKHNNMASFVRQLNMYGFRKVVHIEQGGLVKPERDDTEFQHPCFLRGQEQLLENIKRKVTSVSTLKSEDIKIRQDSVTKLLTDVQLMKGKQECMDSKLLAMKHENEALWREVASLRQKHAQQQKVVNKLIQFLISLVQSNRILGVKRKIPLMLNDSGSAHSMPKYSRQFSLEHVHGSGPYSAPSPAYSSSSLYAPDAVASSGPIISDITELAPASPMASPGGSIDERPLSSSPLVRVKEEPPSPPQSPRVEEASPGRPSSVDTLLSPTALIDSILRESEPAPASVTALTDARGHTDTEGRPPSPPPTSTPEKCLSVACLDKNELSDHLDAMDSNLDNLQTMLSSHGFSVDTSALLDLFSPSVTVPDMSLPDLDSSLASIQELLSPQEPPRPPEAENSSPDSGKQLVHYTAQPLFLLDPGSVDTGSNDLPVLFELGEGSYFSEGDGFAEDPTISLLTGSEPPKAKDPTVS
Hepatocyte nuclear factor 6 (Homo sapiens), sequence (Q9UBC0 whole entry, looked up): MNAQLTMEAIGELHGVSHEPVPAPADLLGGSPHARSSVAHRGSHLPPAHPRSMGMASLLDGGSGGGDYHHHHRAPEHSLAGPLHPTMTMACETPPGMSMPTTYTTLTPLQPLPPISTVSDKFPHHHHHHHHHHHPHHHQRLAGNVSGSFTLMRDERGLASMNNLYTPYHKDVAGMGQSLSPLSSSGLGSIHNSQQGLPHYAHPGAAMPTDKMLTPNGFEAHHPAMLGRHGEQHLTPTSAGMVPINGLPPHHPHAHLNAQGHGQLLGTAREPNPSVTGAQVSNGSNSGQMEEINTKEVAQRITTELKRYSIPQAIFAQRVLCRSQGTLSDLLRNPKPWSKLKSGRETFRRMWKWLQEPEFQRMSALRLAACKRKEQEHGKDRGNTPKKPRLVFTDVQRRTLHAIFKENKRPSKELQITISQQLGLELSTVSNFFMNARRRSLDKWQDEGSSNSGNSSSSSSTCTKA
Hypoxia-inducible factor 1-alpha (Homo sapiens), sequence (Q16665 whole entry, looked up): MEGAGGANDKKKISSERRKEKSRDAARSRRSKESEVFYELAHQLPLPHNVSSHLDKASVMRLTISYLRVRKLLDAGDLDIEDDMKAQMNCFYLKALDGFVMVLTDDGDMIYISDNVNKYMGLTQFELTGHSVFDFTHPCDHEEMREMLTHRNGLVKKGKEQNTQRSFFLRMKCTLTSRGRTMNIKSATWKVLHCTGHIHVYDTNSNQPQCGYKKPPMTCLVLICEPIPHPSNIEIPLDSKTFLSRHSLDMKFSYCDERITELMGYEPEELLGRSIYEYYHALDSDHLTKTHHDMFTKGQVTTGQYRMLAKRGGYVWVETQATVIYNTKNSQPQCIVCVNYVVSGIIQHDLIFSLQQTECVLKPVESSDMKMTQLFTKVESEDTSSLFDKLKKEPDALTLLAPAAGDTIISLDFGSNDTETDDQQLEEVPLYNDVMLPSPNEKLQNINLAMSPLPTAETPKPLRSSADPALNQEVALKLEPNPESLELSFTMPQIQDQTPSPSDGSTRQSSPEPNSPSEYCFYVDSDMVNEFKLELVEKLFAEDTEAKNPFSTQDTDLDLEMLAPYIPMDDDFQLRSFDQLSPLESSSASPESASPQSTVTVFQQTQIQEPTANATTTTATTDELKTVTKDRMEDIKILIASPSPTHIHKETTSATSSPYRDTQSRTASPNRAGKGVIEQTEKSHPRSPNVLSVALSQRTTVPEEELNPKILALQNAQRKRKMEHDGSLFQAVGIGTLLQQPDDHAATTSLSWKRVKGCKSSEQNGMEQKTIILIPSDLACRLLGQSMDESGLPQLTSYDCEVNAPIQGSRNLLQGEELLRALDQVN
Paired box protein Pax-6 (Homo sapiens), sequence (P26367 whole entry, looked up): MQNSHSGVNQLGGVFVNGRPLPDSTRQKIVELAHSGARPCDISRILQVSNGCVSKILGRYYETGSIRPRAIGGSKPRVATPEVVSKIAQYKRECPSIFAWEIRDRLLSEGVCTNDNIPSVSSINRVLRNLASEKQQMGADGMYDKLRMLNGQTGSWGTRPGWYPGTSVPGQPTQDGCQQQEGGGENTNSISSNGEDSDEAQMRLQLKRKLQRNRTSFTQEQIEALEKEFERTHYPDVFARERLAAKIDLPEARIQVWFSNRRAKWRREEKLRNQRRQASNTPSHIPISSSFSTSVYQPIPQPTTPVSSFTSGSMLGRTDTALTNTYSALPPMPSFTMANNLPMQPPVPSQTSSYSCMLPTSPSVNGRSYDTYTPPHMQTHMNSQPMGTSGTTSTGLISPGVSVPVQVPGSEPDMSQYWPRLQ

As for `O=C(Cl)OCCOCCOC(=O)Cl`, the call in [1], in [2], in test [3], in [4], in [5] and in test [6] was inactive. In addition, the outcome in test [7], in test [8], in test [9], in [10], in [11] and in [12] was inactive. In addition, the molecule was called inactive in test [13], in test [14] and in test [15].

Regarding `Cc1cc(SCc2sc(-c3ccc(C(F)(F)F)c(F)c3)nc2C)ccc1OCC(=O)O`, the outcome in test [1], in [3], in test [17], in test [9], in test [18] and in test [10] was inactive. In test [14], the outcome was inactive. In addition, the half-maximal activity concentration (AC50) in [2] is 17.2 µM (active); in test [16], 50.9 µM (active); in test [4], 24.5 µM (active); in [6] it was 33.4 µM (active); in test [7], 1.32 µM (active); in test [8], 8.36 µM (active). The AC50 in test [11] is 23 µM (active); in test [12] it was 24.8 µM (active); in test [13], 15.5 µM (active); in [15], 9.54 µM (active).

Consider `CCN(CCO)CCO`, for which the molecule was called inactive in test [1], in [2], in test [3], in [16], in [4] and in test [5]. The molecule was classed as inactive in [19], in test [8], in test [17], in test [9], in test [18] and in [10]. Further, the outcome in test [11], in test [12], in [13], in test [14] and in test [15] was inactive. The AC50 in [7] is 27.2 µM (active).

On to `CC1CC(=O)O1` (stereo unspecified), for which the result in test [1], in test [3], in [16], in test [4], in test [6] and in test [7] was inactive. For the same molecule, the call in test [19], in [8], in test [9], in test [10], in [11] and in test [12] was inactive. The call in test [13], in [14] and in test [15] was inactive. In addition, the AC50 in test [2] was 88 µM (active).
